# Assay results: PubChem BioAssay AID1159580 (chemical genetic matrix, 2015)
# Hit rate of the full screen: of about 5,500 compounds, about 2,000 (36%) were called active. Inconclusive results (about 18%) are left out. This is one part of the list. Unmarked numbers belong to inactive results. Cut-off read from the data, not from the text of the source: active = normalized growth mostly below about 0.91 (no sharp cut-off); inconclusive = no clear call, values can overlap the other calls; inactive = mostly above about 0.92.
# Experiment: chemical genetic growth profiling, strain panel (AID 1159580);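 note: tested at 20 µM; growth read once vehicle control cultures reached saturation at 30 °C; 1 = growth at the plate median or of vehicle wells; lower values mean less growth of the strain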
# Details: S. cerevisiae deletion strains, growth OD
smiles,measurement,setting,value
CC(=O)Oc1c2c(c3c(c1CC=C(C)C)O[C@]14C(=C[C@@H]5CC1C(C)(C)OC4(C/C=C(\C)C(=O)O)C5=O)C3=O)OC(C)(CCC=C(C)C)C=C2 (some centres not stated),normalized growth,"locus YAL021C, strain ccr4, hits give low values",1
same,normalized growth,"locus YAL026C, strain drs2, hits give low values",0.979
same,normalized growth,"locus YAL030W, strain snc1, hits give low values",0.976
same,normalized growth,"locus YBL061C, strain skt5, hits give low values",0.949
same,normalized growth,"locus YBR009C, strain hhf1, hits give low values",0.958
same,normalized growth,"locus YBR023C, strain chs3, hits give low values",0.964
same,normalized growth,"locus YBR171W, strain sec66, hits give low values",0.974
same,normalized growth,"locus YBR231C, strain swc5, hits give low values",0.94
same,normalized growth,"locus YBR279W, strain paf1, hits give low values",0.961
same,normalized growth,"locus YCL011C, strain gbp2, hits give low values",0.988
same,normalized growth,"locus YCL016C, strain dcc1, hits give low values",0.987
same,normalized growth,"locus YCL061C, strain MRC1, hits give low values",0.98
same,normalized growth,"locus YCL069W, strain vba3, hits give low values",0.984
same,normalized growth,"locus YCR088W, strain abp1, hits give low values",0.985
same,normalized growth,"locus YDL005C, strain med2, hits give low values",0.968
same,normalized growth,"locus YDL040C, strain nat1, hits give low values",0.977
same,normalized growth,"locus YDR001C, strain nth1, hits give low values",0.985
same,normalized growth,"locus YDR069C, strain doa4, hits give low values",0.977
same,normalized growth,"locus YDR137W, strain rgp1, hits give low values",0.775 (active)
same,normalized growth,"locus YDR159W, strain sac3, hits give low values",0.87
same,normalized growth,"locus YDR195W, strain ref2",1.01
same,normalized growth,"locus YDR297W, strain sur2, hits give low values",0.959
same,normalized growth,"locus YDR334W, strain swr1, hits give low values",0.976
same,normalized growth,"locus YDR335W, strain msn5, hits give low values",0.997
same,normalized growth,"locus YDR392W, strain spt3, hits give low values",0.547 (active)
same,normalized growth,"locus YEL003W, strain gim4, hits give low values",0.96
same,normalized growth,"locus YEL037C, strain rad23, hits give low values",0.995
same,normalized growth,"locus YEL061C, strain CIN8 (second series), hits give low values",0.984
same,normalized growth,"locus YER015W, strain faa2, hits give low values",0.973
same,normalized growth,"locus YER016W, strain bim1, hits give low values",0.971
same,normalized growth,"locus YER111C, strain swi4, hits give low values",0.981
same,normalized growth,"locus YER155C, strain BEM2 (second series), hits give low values",0.922
same,normalized growth,"locus YFR010W, strain ubp6, hits give low values",0.973
same,normalized growth,"locus YGL167C, strain pmr1, hits give low values",0.973
same,normalized growth,"locus YGL173C, strain kem1, hits give low values",0.939
same,normalized growth,"locus YGL227W, strain vid30, hits give low values",0.981
same,normalized growth,"locus YGL240W, strain doc1, hits give low values",0.951
same,normalized growth,"locus YGL253W, strain hxk2, hits give low values",0.967
same,normalized growth,"locus YHR013C, strain ard1, hits give low values",0.875
same,normalized growth,"locus YHR027C, strain rpn1, hits give low values",0.98
same,normalized growth,"locus YHR142W, strain chs7, hits give low values",0.991
same,normalized growth,"locus YJL092W, strain hpr5, hits give low values",0.988
same,normalized growth,"locus YJL095W, strain BCK1 (second series), hits give low values",0.971
same,normalized growth,"locus YJL115W, strain asf1, hits give low values",0.982
same,normalized growth,"locus YJL129C, strain trk1, hits give low values",0.89
same,normalized growth,"locus YJL154C, strain vps35, hits give low values",0.992
same,normalized growth,"locus YJL164C, strain tpk1, hits give low values",0.986
same,normalized growth,"locus YJL166W, strain qcr8, hits give low values",0.937
same,normalized growth,"locus YJL187C, strain SWE1, hits give low values",0.972
same,normalized growth,"locus YKL160W, strain elf1, hits give low values",0.957
same,normalized growth,"locus YKR026C, strain gcn3, hits give low values",0.983
same,normalized growth,"locus YKR091W, strain srl3, hits give low values",0.984
same,normalized growth,"locus YLL001W, strain dnm1, hits give low values",0.945
same,normalized growth,"locus YLL026W, hits give low values",0.968
same,normalized growth,"locus YLL041C, strain sdh2, hits give low values",0.983
same,normalized growth,"locus YLR027C, strain aat2, hits give low values",0.948
same,normalized growth,"locus YLR221C, strain rsa3, hits give low values",0.947
same,normalized growth,"locus YLR258W, strain gsy2, hits give low values",0.994
same,normalized growth,"locus YLR262C, strain YPT6 (second series), hits give low values",0.874
same,normalized growth,"locus YLR320W, strain mms22, hits give low values",0.899
same,normalized growth,"locus YLR342W, strain FKS1, hits give low values",0.963
same,normalized growth,"locus YLR357W, strain rsc2, hits give low values",1.01
same,normalized growth,"locus YLR370C, strain arc18, hits give low values",0.958
same,normalized growth,"locus YLR384C, strain iki3, hits give low values",0.964
same,normalized growth,"locus YML120C, strain ndi1, hits give low values",0.985
same,normalized growth,"locus YMR058W, strain fet3, hits give low values",0.991
same,normalized growth,"locus YMR125W, strain sto1, hits give low values",0.992
same,normalized growth,"locus YMR129W, hits give low values",0.97
same,normalized growth,"locus YMR205C, strain PFK2, hits give low values",0.878
same,normalized growth,"locus YMR231W, strain pep5, hits give low values",0.984
same,normalized growth,"locus YNL071W, strain lat1, hits give low values",0.878 (active)
same,normalized growth,"locus YNL209W, strain ssb2, hits give low values",0.982
same,normalized growth,"locus YNL248C, strain rpa49, hits give low values",0.973
same,normalized growth,"locus YNL322C, strain KRE1 (second series), hits give low values",1
same,normalized growth,"locus YNR049C, strain mso1, hits give low values",0.982
same,normalized growth,"locus YOR001W, strain rrp6, hits give low values",0.915
same,normalized growth,"locus YOR070C, strain gyp1, hits give low values",0.957
same,normalized growth,"locus YOR080W, strain dia2, hits give low values",0.979
same,normalized growth,"locus YOR083W, strain WHI5, hits give low values",0.99
same,normalized growth,"locus YOR106W, strain vam3, hits give low values",0.98
same,normalized growth,"locus YOR265W, strain rbl2, hits give low values",0.979
same,normalized growth,"locus YOR270C, strain vph1, hits give low values",0.808
same,normalized growth,"locus YOR290C, strain snf2, hits give low values",0.989
same,normalized growth,"locus YPL051W, strain arl3, hits give low values",0.914 (active)
same,normalized growth,"locus YPL078C, strain atp4, hits give low values",1.01
same,normalized growth,"locus YPL106C, strain sse1, hits give low values",0.984
same,normalized growth,"locus YPL240C, strain hsp82, hits give low values",0.984
